# Active and inactive are the calls of the source. Rule for the calls: active = hit-call score of the fitted dose curve at least 0.9, where 1 is the maximum; inactive = score below 0.9.
# Assay: CCTE_Shafer_MEA_acute_per_network_burst_electrodes_number_mean: CCTE's Neural Acute Assay for Mean Number of Electrodes in a Network Burst, Shafer Lab (AID 2284021);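 note: curves fitted for decreases only so hits reduce electrodes per burst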
# Protocol: CCTE_Shafer_MEA_acute assay is conducted using Axion Biosystems 48 well microelectrode array (MEA) plates and Maestro recording system. Each well of the MEA plate contains a grid of 16 microelectrodes embedded in the culture surface. Electrically active cells, such as neurons, can be cultured over the electrodes, and electrical activity in these cells can be recorded extracellularly. The spontaneous firing of neurons is captured from each electrode on a microsecond timescale providing both temporally and spatially precise data. […] The CCTE_Shafer_MEA_acute assay uses primary cultures of rat cortical neurons. As these cultures mature over time, neural networks develop functional activity and form cohesive networks in which electrical activity can be highly coordinated. Baseline 40-minute recordings are made on days post-plating 13 or 15, followed by a secondary 40-minute recording after chemical exposure.CCTE_Shafer_MEA_acute_per_network_burst_electrodes_number_mean is a component of the CCTE_Shafer_MEA_acute assay. It measures the average number of electrodes with activity during a network burst (a temporally-clustered group of action potential firing across multiple electrodes) in a recording in a microelectrode array (MEA) using Axion Biosystems Maestro 768 channel amplifier with the AxIS adaptive spike detector. The recordings before and after chemical treatment are used to calculate a percent change in the mean number of electrodes participating in network bursts in each well.Data from the assay component CCTE_Shafer_MEA_acute_per_network_burst_electrodes_number_mean was analyzed into 1 assay endpoint. This assay endpoint, CCTE_Shafer_MEA_acute_per_network_burst_electrodes_number_mean, was analyzed in the negative analysis fitting direction relative to DMSO as the negative control and baseline of activity. Using a type of functional reporter, gain or loss-of-signal activity can be used to understand electrical activity.
# Spontaneous activity in the cortical cultures was recorded using an Axion Biosystems Maestro 768 channel amplifier and Axion Integrated Studios (AxIS) v1.8 (or later) software. The amplifier recorded from all channels simultaneously (gain = 1200 x; sampling rate = 12.5 kHz/channel): raw signals were filtered with a Butterworth band-pass filter (300-5000 Hz), which filters out slower local field potentials leaving only fast potentials, i.e., "spikes", arising from extracellular currents associated with action potentials (Pine 2006; Wheeler and Nam 2011). On-line spike detection of filtered signals was conducted with the AxIS adaptive spike detector, using a threshold of 8x the root mean squared (rms) noise on each channel. Any electrodes with rms noise levels greater than 5 uV were grounded (e.g., no data were recorded). Once grounded, an electrode was grounded for the duration of the experiment. All recordings were conducted at 37 C. Wells were deemed usable if on the day of the exposure >/= 10 electrodes were active (defined as >/= 5 spikes/min). On DIV 13 or 15, a minimum of three wells from one cortical culture preparation were treated with each compound (0.03-40 uM). Prior to recording baseline activity, each mwMEA plate was placed in the Maestro at 37 C and allowed to sit for 20 min while firing rates stabilized. Baseline activity (40 min) was recorded before the addition of each compound. An additional 40 min of spontaneous activity was recorded in the presence of each compound. Changes in network parameters relative to baseline were assessed following compound treatment.
SMILES,outcome,AC50
c1ccc2n[nH]nc2c1,inactive,–
CN1C(=O)CC[C@H]1c1cccnc1,inactive,–
CC[C@@H]1C[C@H](N(Cc2cc(C(F)(F)F)cc(C(F)(F)F)c2)C(C)=O)c2cc(C(F)(F)F)ccc2N1C(=O)OC(C)C,inactive,–
Cc1cc2c(cc1C(F)(F)F)N(C(=O)Nc1ccc(Oc3cccnc3C)nc1)CC2,inactive,–
CN(C)C(=O)C1(N2CCCCC2)CCN(CC[C@@]2(c3ccc(Cl)c(Cl)c3)CN(C(=O)c3ccccc3)CCO2)CC1,–,22.4 µM (active)
CC(C)(c1cc(Br)c(O)c(Br)c1)c1cc(Br)c(O)c(Br)c1,inactive,–
CC(=O)N1CCN(c2ccc(OC[C@H]3CO[C@](Cn4ccnc4)(c4ccc(Cl)cc4Cl)O3)cc2)CC1,inactive,–
CC(C)(C)c1cc(/C=C2\SC(N)=NC2=O)cc(C(C)(C)C)c1O,inactive,–
CC(O)CC(C)(C)O (stereo unspecified),inactive,–
CCCCCCCCOC(=O)c1cc(O)c(O)c(O)c1,–,8.24 µM (active)
C[C@]12CC[C@@H]3c4ccc(O)cc4CC[C@H]3[C@@H]1CC[C@H]2O,inactive,–
CN(C)c1ccc(C(=C2C=CC(=[N+](C)C)C=C2)c2ccc(N(C)C)cc2)cc1,inactive,–
CC1=CC(=O)/C(=C(/C)O)C(=O)O1,inactive,–
CO[C@H]1/C=C/O[C@@]2(C)Oc3c(C)c(O)c4c(O)c(c(/C=N/N5CCN(C)CC5)c(O)c4c3C2=O)NC(=O)/C(C)=C\C=C\[C@H](C)[C@H](O)[C@@H](C)[C@@H](O)[C@@H](C)[C@H](OC(C)=O)[C@@H]1C,inactive,–
O=c1[nH]sc2ccccc12,inactive,–
COc1cc(C(=O)NC2CCN(C)CC2)ccc1Nc1ncc2c(n1)N(C1CCCC1)CC(F)(F)C(=O)N2C,–,5.23 µM (active)

SMILES,outcome,AC50
CCCCCCCCCCCCO,inactive,–
NC(=O)c1nc(-c2cccc(-c3cc(F)ccc3OCC(F)(F)C(F)(F)F)c2)n[nH]1,inactive,–
NCc1cccc(C2CCN(C(=O)c3ccc(C#Cc4ccccc4F)o3)CC2)c1,–,20 µM (active)
OC12N=C(c3ccccc3)SC1Cc1cc(Cl)ccc12 (stereo unspecified),–,32.5 µM (active)
CN(C[C@@H](CC[N+]12CCC(C3CCCCC3)(CC1)CC2)c1ccc(Cl)c(Cl)c1)C(=O)c1cc(C(F)(F)F)cc(C(F)(F)F)c1,–,5 µM (active)
CC/C(=C(/CC)c1ccc(O)cc1)c1ccc(O)cc1,–,20 µM (active)
Cc1cn([C@H]2C[C@H](N=[N+]=[N-])[C@@H](CO)O2)c(=O)[nH]c1=O,inactive,–
Cc1c2ccccc2c(C)c2c1ccc1ccccc12,inactive,–
CCN(CC)C(=O)c1cc(S(=O)(=O)Cc2ccccc2)c(N2CCC(c3ccccc3)CC2)cc1N(CC)CCN(C)C,inactive,–
COc1cccc([C@H](O)C2CCN(CCc3ccc(F)cc3)CC2)c1OC,inactive,–
O=C1O[C@H]([C@@H](O)CO)C(O)=C1O,inactive,–
CCN(Cc1cccc(S(=O)(=O)O)c1)c1ccc(C(=C2C=CC(=[N+](CC)Cc3cccc(S(=O)(=O)O)c3)C=C2)c2ccccc2S(=O)(=O)[O-])cc1,inactive,–
CCCCOC(=O)c1ccc(O)cc1,inactive,–
O=C(O)c1ccccc1-n1cc(C(=O)O)c(=O)c2cc(Nc3c(F)cc(F)cc3Cl)c(Cl)cc21,inactive,–
Clc1ccccc1C(c1ccccc1)(c1ccccc1)n1ccnc1,–,2.24 µM (active)
